Data taken from PubChem BioAssay (Tox21).
Active and inactive are the calls of the source. The call rests on the fitted dose curve; in most records, active means well fitted curve in the direction sought with a large enough effect in the repeat runs; inconclusive means weak or mixed curves; inactive means flat fitted curve, though single readings scatter.

Test: qHTS assay to test for compound auto fluorescence at 460 nm (blue) in HEK293 cells (AID 720678)
Details: blue autofluorescence 405/460 nm; series mostly up to 91.3 µM; fluorescence, % of triamterene: at the top concentration
Excerpt: National Center for Advancing Translational Sciences [NCATS]
NIH Chemical Genomics Center [NCGC]
U.S. Environmental Protection Agency [EPA]
National Institutes of Environmental Health Sciences [NIEHS]
National Toxicology Program [NTP]
U.S. Food and Drug Administration [FDA]
Compound auto fluorescence often interferes with screening of the compound library against various biological targets and signaling pathways. Some of these compounds may have fluorophoric properties. Such properties may interfere with the assay outputs resulting in false positives and/or negatives. To decrease such complications and ensure the compound activities are relevant in terms of biological response, the Tox21 10K compound library was screened for auto fluorescence.
From the fluorophores used as reporter signals in our screening assays, the auto fluorescence equivalencies of compounds against three fluorophores have been evaluated: Triamterene, Fluorescein and Rose Bengal sodium for blue, green and red fluorescence, respectively. The fluorescence intensities were measured using Excitation/Emission wavelengths at 405/460nm, 485/535nm and 540/590nm for blue, green and red labels, respectively. This assay includes the blue fluorescence data.
Tox21 Assay Protocol Summary:
2,000 HEK293 cells in 5 uL of culture medium containing 10% dialyzed FBS per well were dispensed into black wall/clear bottom 1536-well plates using a Multidrop Combi Dispenser (Thermo Scientific). The assay plates were incubated for 4-5 hr at 37C to allow cell attachment to the well bottom, followed by the transfer of 23 nL compound or DMSO vehicle by a pintool work station (Kalypsys, San Diego, CA). After the assay plates were incubated overnight at 37C and 5% CO2, fluorescence intensities in the assay plates were measured by an Envision (PerkinElmer, Shelton, CT) plate reader using three labels for measuring blue, green and red fluorescence at […] 460, 535 and 590nm respectively.
On the % scale 0 is the no-effect control and ±100 the full control effect.

SMILES | fluorescence, % of triamterene | outcome
CCC(C)NC(N)=O (stereo not given) | -0.0078% (inactive) | 
CCCCCCCCCCl | -0.108% (inactive) | 
O=C(O)C(=O)Cc1ccccc1 | -0.152% (inactive) | 
CC(C)(C)c1n[nH]c(=S)n(N)c1=O | -0.0484% (inactive) | 
CCCC/C=C/C=C\C=O | 0.189% (inactive) | 
Nc1nnc(-c2cccc(Cl)c2Cl)c(N)n1 | -0.285% [at 46 µM] (inactive) | 
NS(=O)(=O)c1ccc(NC(=O)CCC(=O)O)cc1 | 0.0483% [at 46 µM] (inactive) | 
CCCCOC(=O)c1ccccc1 | 0.0837% (inactive) | 
O=C(CS(=O)Cc1ccco1)NC/C=C\COc1cc(CN2CCCCC2)ccn1 (stereo not given) | 0.353% [at 46 µM] (inactive) | 
CCCCC(CC)COCCO (stereo not given) | -0.0484% (inactive) | 
NCCS |  | inactive
CN=C(NC#N)Nc1ccc(C2=NNC(=O)CC2C)cc1 (stereo not given) | -0.0104% [at 46 µM] (inactive) | 
COc1ccc2c(c1)C(=O)N(CCc1ccc(S(=O)(=O)NC(=O)NC3CCCCC3)cc1)C(=O)C2(C)C | 0.056% [at 18.6 µM] (inactive) | 
O=C(c1ccc(O)cc1)c1ccc(O)c(O)c1O | 0.474% (inactive) | 
O=S(O)(O)=S | -0.0172% [at 3.72 µM] (inactive) | 
N#Cc1ccc(C(=O)O)cc1 | -0.143% (inactive) | 
Cc1c(I)c(=O)n(-c2ccccc2)n1C | 0.0424% [at 46 µM] (inactive) | 
CCOc1cc([N+](=O)[O-])c(OCC)cc1N1CCOCC1 | -0.0356% (inactive) | 
C[Si](C)(C)C | -0.401% (inactive) | 
COc1ccc(S(=O)(=O)N2c3ccc(Cl)cc3[C@@](O)(c3ccccc3Cl)[C@H]2C(=O)N2CCC[C@@H]2C(N)=O)cc1OC | -0.2% [at 46 µM] (inactive) | 

SMILES | fluorescence, % of triamterene | outcome
CC(C)=O |  | inactive
CC[C@H](C)C(=O)O[C@H]1C[C@H](O)C=C2C=C[C@H](C)[C@H](CC[C@@H](O)C[C@@H](O)CC(=O)O)[C@H]21 |  | inactive
Cc1cc2cc3c(C)cc(=O)oc3c(C)c2o1 | 1.9% [at 18.6 µM] (inactive) | 
COc1ccc(OC)c(Cl)c1 | 0.0358% (inactive) | 
BrCc1cccc(Oc2ccccc2)c1 | -0.105% (inactive) | 
CCC(CC)CO | -0.415% (inactive) | 
CC(C)=CCOC(=O)c1ccccc1 | -0.009% (inactive) | 
O=C(OCc1ccccc1)C(=O)OCc1ccccc1 | -0.0066% (inactive) | 
CC(COC(C)(C)C)OCCCO (stereo not given) | -0.0328% (inactive) | 
C=COCCOCCOCCOC=C | 0.0104% (inactive) | 
CC1COc2ccccc2N1 (stereo not given) | 0.018% (inactive) | 
COCCOCCOCCOCCOCCO | -0.109% (inactive) | 
CCCCCCCCC1CCC(=O)O1 (stereo not given) | 0.011% (inactive) | 
CCCCCOC(=O)CCC | -0.015% (inactive) | 
CN1C(C)(C)CCCC1(C)C | -0.0501% [at 46 µM] (inactive) | 
CCCCN | -0.0244% [at 46 µM] (inactive) | 
CCN(CC)CC(=O)Nc1c(C)cccc1C | -0.157% [at 46 µM] (inactive) | 
COc1nccnc1NS(=O)(=O)c1ccc(N)cc1 | -0.384% [at 46 µM] (inactive) | 
CC(=O)Nc1ccc(S(=O)(=O)Nc2ccc([N+](=O)[O-])cc2)cc1 | -0.666% [at 46 µM] (inactive) | 
Cc1ccccc1OCC(O)CO (stereo not given) | 0.158% [at 46 µM] (inactive) | 
